Screening data deposited in PubChem BioAssay by National Center for Advancing Translational Sciences (NCATS).
TDP1 inh = blocks human tyrosyl-DNA phosphodiesterase 1; recombinant TDP1, AlphaScreen DNA substrate cleavage; Q9NUW8; Potency, µM (doses to about 130 µM), inactives show at the highest dose activity change, negative = inhibition, most hits filed as inhibitors; actives 0.28% (n = 350,000); AID 485290; also: potency is read from the fitted curve at half-maximal effect; nearly all actives have a fitted effect of over 40% in size
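Enzyme-compound mixtures sat 15 min at room temperature, followed by a 5 min reaction with 15 nM final substrate and 10 min with AlphaScreen beads. Recombinant human Tdp1 was used at 1 nM final.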
Six1-Eya2 blk = Six1/Eya2 interaction inhibition; Q15475+O00167; AlphaScreen GST-Six1/His-Eya2 binding, biochemical; active compounds read low; activity change, % (no concentration beside the values); actives 0.56% (n = 360,000); AID 651725; in the data active = activity change below about -65%; inconclusive = mostly about -30% to -63%
Target sequence (O00167 whole entry, looked up): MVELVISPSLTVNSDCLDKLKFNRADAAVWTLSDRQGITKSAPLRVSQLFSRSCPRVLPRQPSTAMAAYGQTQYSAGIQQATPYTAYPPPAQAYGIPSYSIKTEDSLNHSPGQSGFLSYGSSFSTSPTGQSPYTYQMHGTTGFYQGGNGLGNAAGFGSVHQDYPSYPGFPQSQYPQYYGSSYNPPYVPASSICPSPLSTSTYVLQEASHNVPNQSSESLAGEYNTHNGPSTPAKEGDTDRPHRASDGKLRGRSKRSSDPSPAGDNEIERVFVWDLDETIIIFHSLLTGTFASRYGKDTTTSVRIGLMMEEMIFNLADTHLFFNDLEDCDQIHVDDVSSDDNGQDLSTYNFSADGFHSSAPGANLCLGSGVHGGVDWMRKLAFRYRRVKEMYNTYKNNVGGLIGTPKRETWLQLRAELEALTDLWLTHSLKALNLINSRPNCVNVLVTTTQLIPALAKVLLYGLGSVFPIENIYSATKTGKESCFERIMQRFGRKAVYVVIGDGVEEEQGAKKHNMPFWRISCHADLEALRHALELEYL
Target sequence (Q15475 whole entry, looked up): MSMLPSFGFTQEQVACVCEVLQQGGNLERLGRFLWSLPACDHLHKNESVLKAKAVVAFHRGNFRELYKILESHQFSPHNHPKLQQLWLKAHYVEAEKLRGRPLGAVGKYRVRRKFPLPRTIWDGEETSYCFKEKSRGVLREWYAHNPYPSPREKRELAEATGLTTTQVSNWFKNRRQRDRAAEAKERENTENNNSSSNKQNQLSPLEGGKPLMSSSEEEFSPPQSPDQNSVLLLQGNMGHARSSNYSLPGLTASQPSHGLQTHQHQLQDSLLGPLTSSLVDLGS
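AlphaScreen luminescence read after one hour at 37 °C in darkness. Pin-transferred compounds met GST-Six1 and His-Eya2 protein (5X stock 250 nM/500 nM) plus glutathione donor and Ni-chelate acceptor beads (5X, 50 ug/mL).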
TDP1 cell noCPT = qHTS for Inhibitors of human tyrosyl-DNA phosphodiesterase 1 (TDP1): qHTS in cells in absence of CPT; DT40 Tdp1-/- hTDP1 cells, no CPT, ATP luminescence, 48 h; AID 686978, 2013; Potency, µM (doses to about 46.2 µM), for the others: top-dose activity change, negative = growth inhibition, most hits filed as inhibitors; actives 15% (n = 420,000); also: potency is read from the fitted curve at half-maximal effect; nearly all actives have a fitted effect of over 55% in size
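Chicken DT40 Tdp1-/- cells complemented with human TDP1, screened without camptothecin (DMSO vehicle only), 400 cells/well. Compounds pin-transferred, cells incubated at 37 °C for at least 48 hr. Growth read as ATP-dependent luminescence (CellTiter-Glo, 30 min at RT).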
IL1B secr inh = blocks inflammasome-driven IL-1 beta release; activity change, % at 57.5 µM; actives 4.7% (n = 360,000); THP-1 LPS/ATP IL-1B secretion, AlphaLISA, 16 h; active compounds read low; in the data active = activity change below about -50%; inconclusive = mostly about -30% to -49%
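Secreted IL-1B measured by AlphaLISA bead assay after 16 h compound exposure of THP-1 cells; compounds (final up to 57.5 uM) added 1 h before LPS (250 ng/mL) and ATP (1.25 mM) stimulation; lower signal means less secretion.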
CtBP-E1A blk = inhibitors of CtBP/E1A interaction; AlphaScreen GST-E1A/His-CtBP binding, 1536-well; active compounds read low; activity change, % (no concentration beside the values); actives 0.49% (n = 340,000); AID 651724; in the data active = activity change below about -65%; inconclusive = mostly about -30% to -63%
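GST-E1A and His-tagged CtBP (125 nM each as 5X stock) were preincubated with pin-transferred compound for 2 h at 37 °C in the dark, then glutathione donor and nickel acceptor beads were added for 1 h before AlphaScreen reading.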
DT40 TDP1 CPT = growth inhibition of DT40 Tdp1-/-;hTDP1 cells with camptothecin (screen for TDP1 inhibitors) | AID 686979 | actives 12% (n = 420,000) | chicken DT40 Tdp1-/-;hTDP1 cells + 20 nM CPT, ATP luminescence, 48 h | Potency, µM (highest dose often 46.2 µM), without a hit: at the top dose activity change, negative = growth inhibition, hits mostly inhibitors; also: potency is read from the fitted curve at half-maximal effect; nearly all actives have a fitted effect of over 55% in size
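Chicken DT40 Tdp1-/- cells stably complemented with human TDP1 were seeded at 400 cells/well in medium containing 20 nM camptothecin, exposed to pin-transferred compounds, and grown at 37 °C for at least 48 hr. Viability was read as ATP luminescence.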
An asterisk follows results filed as active; ? = inconclusive; nt = no result given; [ ] = remark or other dose. Compounds with a hit are over-represented: about 18% of the library has one in this group of screens. Unless noted, calls follow the shape of the dose curve; as a rule, active = well fitted curve in the direction sought with a large enough effect; inconclusive = small, poorly fitted or top-dose-only effect, or another doubt; inactive = no such curve, though single readings can be large; an effect the other way counts as inactive or inconclusive. % is scaled to controls: 0 for no effect and ±100 for the full control effect.

SMILES	TDP1 inh	Six1-Eya2 blk	TDP1 cell noCPT	IL1B secr inh	CtBP-E1A blk	DT40 TDP1 CPT
COc1ccccc1CN1CC[C@@]2(CCCN(C(=O)c3ccco3)C2)C1	nt	nt	-22.8%	nt	nt	?
Cc1nccn1CC(=O)N/N=C/c1c[nH]c2ccccc12	nt	-7.5	?	47.1	-12.4	-22.7%
COCCNC(=S)NN=C1CCCCC1	-7.5%	1.1	5.17µM*	26.4	6.3	5.17µM*
O=C(CCCN1C(=O)/C(=C\c2cccs2)SC1=S)Nc1ccccn1	8.7%	-9.9	16.4µM*	8.6	-2.2	?
O=C(O)c1ccc(OS(=O)(=O)c2ccc(Cl)s2)c(Cl)c1	-0.2%[56.1 µM]	-0.6	-15.7%	14.4	nt	-11.7%
O=C(/C=C/c1ccccc1Cl)OCC(=O)N1CCc2ccccc21	nt	-5.9	12.2%	16.2	-9.3	6.6%
CC1C(=O)C(C)C(c2ccc(Br)cc2)NC1c1ccc(Br)cc1 (configuration not stated)	nt	26.1	?	-11.8	nt	?
O=C(O)/C=C/C(=O)c1c(-c2ccccc2)[nH]c2ccccc12	3.0%	-12.7	?	8.6	-1.4	?
COC(=O)c1ccc(C(NC(=O)OCc2ccccc2)/C(=C/[C@@H](C)C(=O)Nc2ccccc2)c2cccnc2)cc1 (some centres not stated)	8.7%	nt	nt	nt	nt	nt
COc1ccc(/C=C/C(=O)C2CC2)cc1Cn1nc(C)c([N+](=O)[O-])c1C	-2.4%	6.7	?	-110.1*	-1.6	?
CC(=O)c1c(N2CCOCC2)[nH]c(-c2ccccc2)nc1=S	7.6%	0.6	?	36.3	8.9	16.4µM*
O=C(NCCc1nnc2n1CCN(Cc1ccc(F)cc1)CC2)c1ccc(F)cc1	nt	nt	-5.2%	nt	nt	9.7%
O=C(COC(=O)C1(c2ccc(F)cc2)CCCC1)N1CCN(C(=O)c2ccco2)CC1	4.2%	-2.9	?	-8.0	0.2	?
Cc1cc(C)n(-c2nc3ccccc3nc2N2CCN(c3cccc(C)c3C)CC2)n1	0.0%	nt	-5.4%	nt	nt	-3.7%
CC1CCCN(CCC(=O)Nc2ccc(F)c(F)c2)C1 (configuration not stated)	2.3%	-1.5	8.7%	-13.2	3.8	6.3%
CCCCNc1c(CC(C)C)nc2nc(C)cc(C)n12	nt	3.5	23.1µM*	13.9	-3.8	16.4µM*
CCC(Sc1n[nH]c(=O)[nH]c1=O)C(=O)OCc1ccccc1 (configuration not stated)	-4.7%	18.6	-13.2%	0.2	0.0	-6.5%
c1nc(NC2CCCCCC2)c2[nH]cnc2n1	5.3%	0.4	23.1µM*	-3.1	2.9	10.3µM*
Cc1cccc(N2CCN(C(=O)CCNS(=O)(=O)c3ccc4c(c3)CCN4C(=O)C3CC3)CC2C)c1 (configuration not stated)	3.3%	nt	8.2µM*	nt	nt	5.8µM*
COc1ccccc1N1CCN(c2nc(-c3ccc(C)cc3)nc3ccccc23)CC1	7.8%	nt	23.1µM*	nt	nt	23.1µM*
